Test results as given in PubChem BioAssay AID1069 (NMMLSC, 2008).
The source made the active and inactive calls.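 The calls were made as follows: active = high combined rank on largest and smallest cell-count-weighted shift across three tests, rank score above 45, floors 50 and 25 (some results past the limit were not filed as active); inactive = the rest.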

Experiment: activators of LNCaP cell differentiation, retest, confirmation, side scatter shift, flow cytometry (AID 1069);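 also: LNCaP human prostate cancer cells in low-serum medium with charcoal-stripped FBS; percent of cells with raised granularity gated so DMSO controls show 10%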
Details: 4 d, stronger effect = higher value

| SMILES | side scatter shift (at 100 µM) | side scatter shift (side scatter shift, at 10 µM) |
| --- | --- | --- |
| O=C1CCCc2c1cc(C(=O)NC1CCSC1=O)c(=O)n2-c1ccccc1 (stereo not drawn) | 5.9% (inactive) | 4.8% |
| O=C(C1CCN(S(=O)(=O)c2cccc3nsnc23)CC1)N1CC=C(c2ccccc2)CC1 | 25.9% (inactive) | 9.3% |
| Cc1oc(-c2cccc(Cl)c2)nc1CN1CCCC(C(=O)NCCCN2CCOCC2)C1 (stereo not drawn) | 27.3% (inactive) | 23.6% |
| Cc1oc(-c2ccccc2F)nc1CN1CCC(C(=O)NCCC2=CCCCC2)CC1 | 29.4% (inactive) | 17.8% |
| Cn1c(C(=O)NCCN2CCN(c3ccccc3F)CC2)cc2c(=O)n(C)c3ccccc3c21 | 50% (inactive) | 7.7% |
| CCCCOC(=O)CSc1nc2c(cc1C#N)C(=O)CC(C)(C)C2 | 16.3% (inactive) | 5.85% |
| COc1ccc(N2CCN(CCCNC(=O)CN3CCN(Cc4ccccc4C)C3=O)CC2)cc1 | 15.8% (inactive) | 16.6% |
| O=C(CCNC(=O)Cn1ccc2ccccc2c1=O)NCCCN1CCN(c2ccc(F)cc2)CC1 | 21.8% (inactive) | 7.25% |
| Cc1nc2nc(C)c(CCC(=O)NCCCN3CCN(c4cccc(Cl)c4)CC3)c(C)n2n1 | 27.9% (inactive) | 7.4% |
| Cc1cccc(N2CCN(C(=O)CCNC(=O)Cn3ccc4ccccc4c3=O)CC2)c1C | 0% (inactive) | 2% |
| CN(CCNC(=O)C1CC(=O)N(c2ccc(F)c(Cl)c2)C1)Cc1ccccc1 (stereo not drawn) | 62% (active) | 3.65% |
| COc1ccc(CCNC(=O)C2CCCN(Cc3nc(-c4cccc(Cl)c4)oc3C)C2)cc1OC (stereo not drawn) | 28.6% (inactive) | 3.85% |
| Cc1ccc2c(c1)c1c(n2CC(O)CNC(CO)(CO)CO)CCCC1 (stereo not drawn) | 34.3% (inactive) | 12.4% |
| CCOC(=O)N1CCN(C(=O)Cc2ccc(-n3c(=O)[nH]c4ccccc4c3=O)cc2)CC1 | 6.3% (inactive) | 2.6% |
| O=S(=O)(Nc1cccc2ncccc12)c1cccs1 | 14.3% (inactive) | 5.95% |
| CCN(CCNC(=O)C1CCN(Cc2nc(-c3ccc(Cl)cc3)oc2C)CC1)c1ccccc1 | 25% (inactive) | 26.4% |
| CCCN(CCC)CCNC(=O)C1CCN(Cc2nc(-c3ccc(Cl)cc3)oc2C)CC1 | 76.4% (active) | 74% |
| Cc1ccc(-c2noc(CCC(=O)NC3CCN(Cc4ccccc4)CC3)n2)cc1 | 33.3% (inactive) | 4.5% |
| CCOC(=O)C1=C(C)Nc2nc(SC)nn2C1c1ccc(C(=O)OC)cc1 (stereo not drawn) | 7.7% (inactive) | 7.15% |
| CC(C)CCNC(=O)C1CCN(c2nc3ccccc3o2)CC1 | 28.8% (inactive) | 7.65% |
| CCOC(=O)C1=C(O)CCn2c1nc1ccccc12 | 18% (inactive) | 3.3% |
| Cc1ccc2c(c1)-c1c(cnn1CC(=O)Nc1ccccc1N1CCN(C)CC1)CO2 | 9.6% (active) | 38% |
| CCOC(=O)c1c(C)[nH]c(C(=O)COC(=O)C2CC2C)c1C (stereo not drawn) | 24.3% (active) | 44.6% |
| CN(C)c1ccc(CNC2CC(C)(C)NC(C)(C)C2)cc1 | 49.2% (active) | 10.6% |
| CCN1CCCC1CNC(=O)C1CCN(Cc2nc(-c3cccc(Br)c3)oc2C)CC1 (stereo not drawn) | 6.3% (active) | 60.2% |
| COc1ccc(-c2cc(C(F)(F)F)nc(N3CCN(C)CC3)n2)cc1 | 25% (inactive) | 13.6% |
| CCOc1nc(-c2ccccc2O)nc2ccccc12 | 13.5% (inactive) | 8.8% |

| SMILES | side scatter shift (at 100 µM) | side scatter shift (side scatter shift, at 10 µM) |
| --- | --- | --- |
| O=C(NCCCN1CCN(c2ccccc2F)CC1)C1CCCN(S(=O)(=O)c2cnc[nH]2)C1 (stereo not drawn) | 7.3% (inactive) | 4.1% |
| CCOC(=O)c1ccc(-c2n[nH]c(=O)c3ccccc23)cc1 | 10.7% (inactive) | 3.3% |
| CCOC(=O)C1CCN(S(=O)(=O)c2ccc(-c3nc4ccccc4s3)s2)CC1 | 25.7% (inactive) | 7.85% |
| COc1ccc(/C=N/c2nc3ccccc3n2C)cc1OC | 10% (inactive) | 6.6% |
| O=C(NCCCN1CCN(c2cccc(Cl)c2)CC1)c1cccc(N2CCCC2=O)c1 | 50.5% (active) | 7.7% |
| CC(=O)Nc1cc(C(=O)N2CCOCC2)ccc1S(=O)(=O)c1ccc(C)cc1 | 11.4% (inactive) | 2.95% |
| Cc1cc2c(=O)n(CC(=O)N3CCN(c4ccccc4)CC3)cnc2s1 | 30.4% (inactive) | 5.8% |
| COCCCN(C(=O)Nc1ccccc1)C(C)c1ccncc1 (stereo not drawn) | 9.2% (inactive) | 2.8% |
| CCOC(=O)N1CCN(C(=O)C2CCN(Cc3nc(-c4ccccc4C)oc3C)CC2)CC1 | 30.6% (inactive) | 5.15% |
| Cn1nc(-c2ccc(Cl)cc2)c2cc(C(=O)NCCN3CCOCC3)sc21 | 30% (inactive) | 5.2% |
| Cc1oc(-c2cccc(Cl)c2)nc1CN1CCCC(C(=O)NC(C)c2ccc3c(c2)OCCO3)C1 (stereo not drawn) | 0% (inactive) | 1.65% |
| Cc1ccccc1-c1nc(CN2CCC(C(=O)N3CCC(C(N)=O)CC3)CC2)c(C)o1 | 12% (inactive) | 10.9% |
| Cc1oc(-c2ccc(Cl)cc2)nc1CN1CCC(C(=O)NCc2ccco2)CC1 | 37.1% (inactive) | 9.6% |
| CCc1ccc(-c2nc(CN3CCCC(C(=O)NCCc4ccc(OC)c(OC)c4)C3)c(C)o2)cc1 (stereo not drawn) | 25% (inactive) | 17.3% |
| COC(=O)c1ccc2c(=O)n(Cc3ccco3)c(SCC(=O)Nc3ccc(C)c(Cl)c3)nc2c1 | 21% (inactive) | 10.6% |
| Cc1cc(N2CCN(C)CC2)nc2ccc(NC(=O)c3ccc(Br)o3)cc12 | 0% (active) | 56.4% |
| COc1ccc(CCNC(=O)C2CCN(Cc3nc(-c4ccccc4F)oc3C)CC2)cc1OC | 9% (inactive) | 8.85% |
| Cc1ccc(Cl)cc1N1CCN(C(=O)c2cc3c(=O)n(C)c4ccccc4c3n2C)CC1 | 12.9% (inactive) | 22.5% |
| Cc1ccc(-c2noc(CCC(=O)NCCCN3CCN(c4ccc(F)cc4)CC3)n2)cc1 | 0% (inactive) | 17.4% |
| O=C(Nc1nc(-c2ccccc2)cs1)C1CCCCN1S(=O)(=O)c1ccccc1 (stereo not drawn) | 0.4% (inactive) | 4.75% |
| Cc1ccc(CN2CCSc3ccc(C(=O)N4CCN(c5ncccn5)CC4)cc32)cc1 | 18.6% (inactive) | 7.2% |
| CC1(C)CC(=O)c2cc(OCC(=O)NCCCN3CCN(c4ccccc4F)CC3)ccc2O1 | 27.3% (inactive) | 6.5% |
| CCCc1cc(-c2n[nH]c(C)c2-c2ccc(C(=O)OCC)o2)c(O)cc1O | 42.9% (inactive) | 5.15% |
| Cc1oc(-c2ccc(Cl)cc2)nc1CN1CCCC(C(=O)NCCCN2CCOCC2)C1 (stereo not drawn) | 42.9% (inactive) | 16.6% |
| Cc1ccc(Cn2c(C(=O)NCCCN3CCOCC3)cc3sccc32)cc1 | 20.1% (inactive) | 10.8% |
| CCc1nn(C(C)C(=O)N2CCc3ccccc3C2)c(=O)c2cc3occc3n12 (stereo not drawn) | 5.5% (inactive) | 2.8% |
| CN1CCN(CCCNC(=O)c2cc3c(-c4ccc(Cl)cc4)nn(C)c3s2)CC1 | 14.3% (active) | 57% |

| SMILES | side scatter shift (at 100 µM) | side scatter shift (side scatter shift, at 10 µM) |
| --- | --- | --- |
| CCC(C)NC(=O)c1cn(C)c(=O)c2cc(OC)c(OC)cc12 (stereo not drawn) | 25.6% (inactive) | 5.2% |
| COc1ccc(-c2cc(C(F)(F)F)nc(N3CCN(c4ccc(F)cc4)CC3)n2)cc1OC | 22.3% (inactive) | 3.05% |
| CCc1ccc(-c2nc(CN3CCC(C(=O)NCCN(CC)c4ccccc4)CC3)c(C)o2)cc1 | 50% (inactive) | 24.1% |
| CCCS(=O)(=O)N1CCCC(C(=O)NCCCN2CCN(c3ccccc3F)CC2)C1 (stereo not drawn) | 35.5% (inactive) | 5.95% |
| CS(=O)(=O)c1nc(-c2cccs2)cc(C(F)(F)F)n1 | 52.8% (inactive) | 15.6% |
| COc1ccc(Cl)c(N2CCN(CCCNC(=O)Nc3ccc(C)cc3)CC2)c1 | 26.3% (inactive) | 12% |
| CCOC(=O)N1CCN(C(=O)CN(c2cccc(C(F)(F)F)c2)S(=O)(=O)c2ccccc2)CC1 | 11.7% (inactive) | 5.4% |
| COC(=O)Nc1sc2c(c1C(N)=O)CCCCCC2 | 10% (inactive) | 5.65% |
| COc1ccccc1N1CCN(c2nc3ccccc3nc2C(C#N)C(=O)OC(C)C)CC1 (stereo not drawn) | 78.2% (active) | 21.1% |
| CCN1C(=O)OC2(CCCCC2)C1(C)O (stereo not drawn) | 10.4% (inactive) | 12.7% |
| CN1CCN(c2oc(COc3ccc(-c4ccccc4)cc3)nc2C#N)CC1 | 40% (inactive) | 10.8% |
| c1ccc(OCCCn2nnc(-c3cccnc3)n2)cc1 | 15.4% (inactive) | 3.1% |
| COc1cc(C2C3=C(Nc4ncnn42)c2ccccc2CC3)cc(OC)c1OC (stereo not drawn) | 11.2% (inactive) | 4.5% |
| O=C(NCCCN1CCN(c2ccccc2F)CC1)C1CCC(=O)N1C1CCCCC1 (stereo not drawn) | 8% (inactive) | 4.05% |
| c1cncc(-c2nc3ccccc3o2)c1 | 10.2% (inactive) | 2.9% |
| CCN1C=C(Cc2cccs2)C2=C(C1)C(c1cccs1)C(C#N)=C(N)O2 (stereo not drawn) | 20% (inactive) | 5.2% |
| CCN(CC)CCNC(=O)c1nn(-c2ccc(C)cc2)c(=O)c2c1c1ccccc1n2C | 50% (inactive) | 5.55% |
| N#C/C(=C\c1ccc(O)c(O)c1)C(=O)NCCCc1ccccc1 | 28.9% (inactive) | 7.05% |
| Cc1cc(C)n2nc(SCC(=O)Nc3ccc(F)cc3)nc2n1 | 4% (inactive) | 2.8% |
| Nc1cccc2cnccc12 | 4.1% (inactive) | 6.95% |
| Cc1ccc(NC(=O)N2CCCN(Cc3ccc(F)cc3)C2)cc1C | 15.4% (inactive) | 28.2% |
| CCN(CC)CCNC(=O)c1cc2c(-c3ccc(Cl)cc3)nn(C)c2s1 | 24% (inactive) | 64.8% |
| CC(=O)c1cccc(NC2c3ccccc3C(=O)N2Cc2ccc3c(c2)OCO3)c1 (stereo not drawn) | 24% (inactive) | 4.25% |
| COc1ccc(-n2c(C)nc3c(cnn3-c3ccc(Cl)cc3)c2=O)cc1 | 4.4% (inactive) | 5.6% |
| Cn1c(=O)cc(OCC(=O)NCCCN2CCN(c3cccc(Cl)c3)CC2)c2ccccc21 | 20% (inactive) | 8.2% |
